Bioassay records as filed in PubChem BioAssay.
HCV inh – HCV inhibition; Huh7.5.1 HCVcc-Cre infection, luciferase reporter, 44 h; Potency, µM (titrated, usually from 41.8 µM), hits mostly inhibitors; 340,000 tested, 3.4% active; AID 651820
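Infectious HCVcc-Cre (~0.5 moi) was added to cells just after compound, with cells seeded 4 h earlier at 1,000 per well. Luciferase activity after 44 h culture reported infection; substrate was incubated 15 min at room temperature before reading.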
Pf growth 96h – P. falciparum growth inhibition at 96 hours; 320,000 tested, 6.9% active; AID 504834; Potency, µM (doses to about 28.7 µM), most hits filed as inhibitors; P. falciparum luciferase reporter growth, 96 h
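P. falciparum expressing integrated firefly luciferase, in erythrocytes at 2% hematocrit, 0.05% parasitemia, incubated with compounds 96 h at 37 C, 5% CO2. Growth inhibition read as loss of luminescence; two-generation exposure targets delayed-death apicoplast inhibitors.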
AMA1-RON2 inh – AMA1-RON2 (P. falciparum) interaction inhibition; AID 720542; AlphaScreen AMA1-biotinylated RON2 peptide binding; Potency, µM (titrated, usually from 58.2 µM), most hits filed as inhibitors; 360,000 tested, 0.2% active; also: nearly all actives have a fitted effect of over 45% in size
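AMA1 (3D7) with his tag at 25 nM final met compounds first, then biotinylated RON2 peptide at 25 nM; detection used donor plus acceptor beads, 10 µg/mL apiece, read by AlphaScreen after 30 min at room temperature.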
SARS PLP yeast – blocks SARS-CoV papain-like protease in a yeast assay; AID 485353; 330,000 tested, 0.19% active; S. cerevisiae expressing SARS-CoV PLpro, growth rescue; Potency, µM (doses to about 32.9 µM), usual class: activators; calls by dose curve; also: nearly all actives have a fitted effect of over 55% in size
NS1 function inh – inhibitors of influenza NS1 protein function. AID 2326. 270,000 tested, 0.4% active. Potency, µM (highest dose often 46.1 µM); calls by dose curve; also: actives are rising curves; nearly all actives have a fitted effect of over 50% in size
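OD600 was taken as the measure of yeast growth restored by compound in an NS1-expressing S. cerevisiae strain. Cells had been washed out of glucose medium and diluted 1:100 into galactose -URA medium, pH 6.0.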
Pf growth 48h – inhibits P. falciparum growth in the first generation, 48 h; AID 504832; P. falciparum luciferase growth in erythrocytes, 48 h; Potency, µM (series often up to 28.7 µM), most hits filed as inhibitors; 310,000 tested, 5.9% active
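Growth was read as firefly luciferase luminescence after a 48 h, 37 C, 5% CO2 exposure of compounds to reporter-bearing P. falciparum cultures (0.1% parasitemia, 2% hematocrit final) in Albumax-supplemented RPMI 1640.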
Of the large screens only hits and unclear results are named; the others gave an inactive call. Most compounds without a hit are left out; they make up all but 12% or so of the library. Unless noted, calls follow the shape of the dose curve; as a rule, active = well fitted curve in the direction sought with a large enough effect; inconclusive = small, poorly fitted or top-dose-only effect, or another doubt; inactive = no such curve, though single readings can be large; an effect the other way counts as inactive or inconclusive.

O=C(NC1CCN(C(=O)c2cccs2)CC1)c1ccccc1	none
COc1cc(NC(=O)Nc2ccccc2)c(OC)cc1NC(=O)CN1CCCCC1	HCV inh 11µM, Pf growth 48h inconclusive (no result: Pf growth 96h)
C=C(C)COc1ccc(-c2[nH]ncc2Oc2ccccc2OCC)c(O)c1	HCV inh inconclusive, Pf growth 96h 1.2µM, Pf growth 48h 1.3µM
NC(=O)c1ncn([C@@H]2O[C@H](CNCc3cccc(OC4CCCC4)c3)[C@@H](O)[C@H]2O)n1	none (no result: Pf growth 96h, SARS PLP yeast, NS1 function inh, Pf growth 48h)
CC(Oc1cccc(Cl)c1)C(=O)Nc1nc(-c2ccccn2)cs1 (configuration not stated)	HCV inh 6.3µM, Pf growth 96h 2.6µM, Pf growth 48h 2.6µM (no result: NS1 function inh)
CCOC(=O)C1CCN(C(=O)C2CCN(c3nc4ccc(OC)cc4s3)CC2)CC1	HCV inh inconclusive, Pf growth 96h 10µM, Pf growth 48h inconclusive
COCc1ccc([C@@H]2C[C@H]3CN(Cc4ccccc4C)C(=O)[C@]34CCCN24)o1	Pf growth 96h inconclusive
CC1=NN(C(=O)c2ccccc2F)C(O)(c2ccc(Cl)cc2)C1 (configuration not stated)	Pf growth 96h 13µM
NS(=O)(=O)c1ccc(CCNC(=O)C2CCCCC2)cc1	HCV inh inconclusive, Pf growth 48h inconclusive
Fc1ccc(-c2nc3c(-c4ccccc4)cnn3cc2CCN2CCOCC2)cc1	Pf growth 96h inconclusive
Cc1c(OCC(=O)NCCN2CCOCC2)ccc2c(-c3ccccc3)cc(=O)oc12	none
CC(C)NC(=O)c1ccc(-c2cccc(C(F)(F)F)c2)o1	Pf growth 96h inconclusive
C=C(C)COc1ccc(-c2[nH]ncc2Oc2cccc(OC)c2)c(O)c1	HCV inh inconclusive, Pf growth 96h 8.3µM, Pf growth 48h 9.3µM
Cc1ccc(-c2noc(C3CCCN(C(=O)C4CCCCC4)C3)n2)o1 (configuration not stated)	Pf growth 96h 1µM (no result: Pf growth 48h)
O=C(NCCN1CCOCC1)c1cccc(NS(=O)(=O)c2ccc(Br)cc2)c1	Pf growth 96h inconclusive (no result: NS1 function inh)
CC1CC(C)CN(S(=O)(=O)c2ccc3c(c2)CC(C)N3C(=O)C2CC2)C1 (configuration not stated)	Pf growth 96h inconclusive, Pf growth 48h inconclusive
O=C(Nc1nccs1)c1ccc(COc2ccccc2Br)o1	HCV inh 11.2µM, Pf growth 48h inconclusive (no result: Pf growth 96h)
CC(=O)N1CCc2cc(S(=O)(=O)NCCC(=O)Nc3cc(C)cc(C)c3)ccc21	Pf growth 96h 5.2µM, Pf growth 48h inconclusive
Cc1nc2sccn2c1P(c1c(C)nc2sccn12)c1c(C)nc2sccn12	Pf growth 96h inconclusive, Pf growth 48h 8.28µM
NS(=O)(=O)c1ccc(CNS(=O)(=O)Cc2ccc(Cl)cc2)cc1	Pf growth 96h inconclusive
COc1ccc(Nc2c3ccccc3nc3ccccc23)cc1	HCV inh inconclusive, Pf growth 48h 4.1µM
COc1ccc(C(=O)/C=C/c2cc(OC)c(O)c(OC)c2)c(F)c1	HCV inh 13µM, Pf growth 96h inconclusive
CC1(c2ccccc2Cl)NC(=O)N(CC(=O)NCc2ccc3c(c2)OCO3)C1=O (configuration not stated)	none
COc1ccc(-n2c(SC(C)C(=O)Nc3ncc(Cl)cc3Cl)nc3ccccc32)cc1 (configuration not stated)	HCV inh inconclusive, Pf growth 96h inconclusive, Pf growth 48h 10µM
COC(=O)[C@@H](Cc1c[nH]c2ccccc12)NC(=O)CNC(=O)c1ccccc1OC	none
CC(C)CCn1c(SCC#N)nc2c(sc3ccccc32)c1=O	Pf growth 48h inconclusive
CC(CC12CC3CC(CC(C3)C1)C2)NCc1ccccc1O (configuration not stated)	HCV inh inconclusive, Pf growth 96h 9.28µM, Pf growth 48h inconclusive
O=C(Nc1ccccc1O)c1ccc(NC(=O)C2CC2)cc1	Pf growth 48h 2.1µM
CCN1C(=O)[C@H]2[C@H]3CN=C(SC)N3[C@@](Cc3ccccc3)(C(=O)OC)[C@H]2C1=O	HCV inh 0.56µM (no result: Pf growth 96h, NS1 function inh, Pf growth 48h)
CC(=O)c1ccc(NC(=S)N2CCN(S(=O)(=O)c3ccc(F)cc3)CC2)cc1	none
CC1(OC(=O)CCc2ccccc2)C(=O)C=C2C=C(c3ccc(C#N)cc3)N(CCc3c[nH]c4ccccc34)C=C2C1=O (configuration not stated)	HCV inh inconclusive, Pf growth 96h inconclusive, Pf growth 48h 12µM
CC1(C(=O)N/N=C/c2ccc([N+](=O)[O-])o2)CC1(Br)Br (configuration not stated)	HCV inh inconclusive, Pf growth 96h 10µM, Pf growth 48h inconclusive
CCOC(=O)C1=C(N)OC2=C(C(=O)CC(C)(C)C2)C1c1ccc(CC)s1 (configuration not stated)	Pf growth 96h 4.1µM (no result: NS1 function inh)
O=C(c1ccco1)N1CCN(c2nc(C3CC3)nc3sc4c(c23)CCCC4)CC1	HCV inh inconclusive, AMA1-RON2 inh inconclusive, Pf growth 48h 9.3µM
O=C(NCCc1ccccc1F)c1cccc2cccnc12	Pf growth 48h inconclusive
O=C(NCCc1csc(-c2cccnc2)n1)c1c(F)cccc1F	HCV inh 11.2µM
COc1ccc(N2CCN(c3ncnc4scc(-c5ccccc5)c34)CC2)cc1	HCV inh inconclusive, Pf growth 96h inconclusive, AMA1-RON2 inh inconclusive, Pf growth 48h 9.3µM
CN(C)Cc1nnnn1-c1ccccc1	none
CCN1C(=O)[C@@H]2[C@@H](c3ccc(-c4ccc(F)cc4)cc3)N3CCC[C@@]3(C(=O)OC)[C@@H]2C1=O	Pf growth 96h inconclusive, Pf growth 48h inconclusive (no result: NS1 function inh)
COc1ccc(S(=O)(=O)NCCC(=O)Nc2ccc(C)cc2)cc1	none
COc1cccc(CCN2CCC(CNS(=O)(=O)c3cc(-c4cc(C)no4)ccc3C)CC2)c1	HCV inh 12.6µM, Pf growth 96h inconclusive, Pf growth 48h inconclusive
CCCNc1nc2c(c(=O)n(C)c(=O)n2C)n1CCc1ccccc1	HCV inh 14.1µM, Pf growth 96h inconclusive
COc1cccc2c1C(=O)CC1C2CCC2CC(=O)CCC21C (configuration not stated)	none (no result: Pf growth 96h, SARS PLP yeast, NS1 function inh, Pf growth 48h)
COc1ccc(CNC(=O)CSc2nc(-c3ccccc3)cc(-c3cccs3)c2C#N)cc1	Pf growth 96h 6.6µM (no result: Pf growth 48h)
Cc1noc(C)c1COc1ccccc1C(=O)N1CCN(S(=O)(=O)c2ccccc2C(F)(F)F)CC1	Pf growth 96h inconclusive, Pf growth 48h 14.7µM (no result: NS1 function inh)
O=C(Cc1nc2ccccc2[nH]c1=O)c1ccccc1	none (no result: NS1 function inh)
